A selection: hits, their analogues and other compounds. The true share with any hit is near 3.6%.
DAT uptake mod = human DAT dopamine uptake with cocaine, either direction; B-score at 10 µM; 1.3% of 110,000 active; Q01959; AID 449768; LLC-PK1 hDAT cells, [14C]-dopamine uptake with cocaine IC80; actives deviate in either direction;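 active means Z score or B-score, a plate-position-corrected score, falls beyond the plate's 99.7% confidence bounds, in either direction; inactive means both scores lie inside the 99.7% bounds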;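 further: scored against the spread of the other compound wells on the same plate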
Target sequence (Q01959 whole entry, looked up): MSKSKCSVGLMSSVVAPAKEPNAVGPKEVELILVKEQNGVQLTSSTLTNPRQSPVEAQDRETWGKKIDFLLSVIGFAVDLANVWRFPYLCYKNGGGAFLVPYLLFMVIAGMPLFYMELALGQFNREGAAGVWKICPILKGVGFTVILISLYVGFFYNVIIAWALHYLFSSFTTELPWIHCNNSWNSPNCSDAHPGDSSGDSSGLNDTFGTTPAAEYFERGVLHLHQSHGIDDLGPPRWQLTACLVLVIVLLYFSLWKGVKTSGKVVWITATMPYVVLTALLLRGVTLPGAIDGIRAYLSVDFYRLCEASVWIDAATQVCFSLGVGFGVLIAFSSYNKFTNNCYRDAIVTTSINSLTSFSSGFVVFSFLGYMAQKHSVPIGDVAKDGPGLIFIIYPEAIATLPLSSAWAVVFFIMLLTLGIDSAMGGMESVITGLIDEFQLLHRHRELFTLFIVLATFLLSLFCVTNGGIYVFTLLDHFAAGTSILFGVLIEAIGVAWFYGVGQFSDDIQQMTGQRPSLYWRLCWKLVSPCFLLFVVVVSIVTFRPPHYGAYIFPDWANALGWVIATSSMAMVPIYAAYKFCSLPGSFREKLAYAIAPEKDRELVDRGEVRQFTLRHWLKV
WT yeast gro inh = growth inhibition of WT yeast, mitochondrial fusion screen. mitochondrial fusion phenotypic screen, WT strain. inhibition, % at 10 µM. 2.1% of 190,000 active; in the data active means inhibition above about 58%; tested in S. cerevisiae
PTEN del growth = suppresses growth of cells with PTEN deletion; AID 827; HCT116 PTEN-null viability, CellTiter-Glo, 60 h; active compounds read low; 1.2% of 140,000 active; viability, % at 10 µM;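 active means viability at or below a set limit, 4 SD under the median of all tested compounds, cut at about 3.7% in these data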;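 further: PTEN knockout HCT116 line with beta catenin targeted HCT116 as companion control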
bCat KO growth = beta-catenin-lacking colon tumor cell growth suppression; 1.5% of 140,000 active; AID 818; HCT116 beta-catenin knockout viability, CellTiter-Glo, 60 h; active compounds read low; viability, % at 10 µM;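 active means viability at or under a set limit, the compound median less 4 SD, cut at about 6% in these data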;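 further: 0% = Hyamine 1622 control at 20 µM and 100% = untreated cell control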
The depositor's hits bear a star; x = no result shown.

SMILES	DAT uptake mod	WT yeast gro inh	PTEN del growth	bCat KO growth
CCOC(=O)N=Nc1c2ccccc2c2nc3no[nH]c3nc12	x	95.8*	x	x
CSc1nc(NCc2ccco2)c2ccccc2n1	-0.523	12.6	77.8	89.1
COc1ccc(C(=O)c2c(C(F)(F)F)oc3c2C(=O)c2ccccc2C3=O)cc1	-2.25	92.3*	1.8*	1.2*
COc1ccc(CNc2ccc(-c3ccccc3OC)nn2)cc1	3.23*	56.3	92.0	80.5
Nc1c(-c2ccccc2)c(CSc2nc3ccccc3[nH]2)nn1-c1ccc(Cl)cc1	x	71.8*	49.2	61.8
O=C(OCCNc1nc(-c2ccccc2)nc2ccccc12)c1cccnc1	x	23.7	x	x
CCCC(O)(c1ccc(Cl)cc1)C(CN1CCOCC1)c1ccccc1 (centres undefined)	-2.84*	33.6	54.7	51.2
CC(NC(=O)CN(C)S(=O)(=O)c1cnc[nH]1)c1ccccc1 (centres undefined)	x	5.5	x	x
Brc1csc(/C=N/Nc2nc3ccccc3s2)c1	x	24.1	58.5	70.5
COc1ccc(/C=N/Nc2nc(-c3ccc(Cl)cc3)cc(C(F)(F)F)n2)cc1OC	x	63.5*	43.6	54.9
CC(NCC(O)COC1CCC(C(C)(C)C)CC1)c1ccccc1 (centres undefined)	x	71.5*	x	x
Cc1cccc(C(=O)N[C@@H]2c3ccccc3C[C@@H]2O)n1	-0.246	x	x	x
COc1ccc2cc(/C=C3\SC(=S)NC3=O)c(N3CCOCC3)nc2c1	x	72.0*	74.0	75.1
CCOC(=O)c1c(C)[nH]c(N=Nc2ccccc2C)c1C	-0.206	77.1*	70.2	72.6
Cc1cccc(C(=O)c2cnc3ccccc3c2-c2ccccc2)c1	-0.149	62.4*	67.1	70.6
Cc1scc(C(=O)N/N=C/c2ccc(Cl)s2)c1C	x	-4.4	42.7	35.4
O=C(NCCCCc1ccccc1)C1CC(c2ccc(C(F)(F)F)cc2)=NO1 (centres undefined)	-0.802	x	x	x
C[C@H]1C=C(C(=O)O)O[C@@H](OCc2ccc(CO)cc2)C1	-1.17	x	x	x
Cc1cccc(-c2cc3nc4c(c(N5CCCC(O)C5)n3n2)CCC4)c1 (centres undefined)	3.4*	16.8	72.9	73.3
Clc1ccc(-c2n[nH]c3c2CCC3)cc1Cl	0.629	71.1	84.0	90.0
NC1=NC(=O)C2(COC(c3ccncc3)OC2)S1 (centres undefined)	x	5.1	x	x
O=C(CSc1nnnn1-c1ccc(Cl)cc1)N1CCc2ccccc2C1	0.856	81.2*	108.7	94.4
Cc1ccccc1N=C(NO)c1nonc1N	x	-0.7	x	x
O=C(N/N=C/c1ccccc1)c1n[nH]c2c1CCCC2	x	-19.9	x	x
Nc1cc(F)ccc1N1CCCCCC1	x	4.9	x	x
SMILES	DAT uptake mod	WT yeast gro inh	PTEN del growth	bCat KO growth
COc1ccc(OC)c(C2CC(c3c(-c4ccccc4)c4cc(Cl)ccc4[nH]c3=O)=NN2S(C)(=O)=O)c1 (centres undefined)	x	6.1	0.5*	0.6*
Cc1c(C(=O)/C=C/c2cccs2)oc2ccc(F)cc12	0.0962	-7.0	64.6	65.1
CCn1c(-c2cccc(Br)c2)n[nH]c1=S	1.02	14.3	106.8	101.8
O=C(c1ccco1)N1CCN(c2c(-c3ccccc3)c3cc(Cl)ccc3[nH]c2=O)CC1	0.966	85.8*	33.9	48.4
COc1ccccc1NC(=S)N(Cc1ccccn1)Cc1ccccc1Cl	x	67.1*	x	x
C=C(CCC(=O)c1ccccc1)C(=O)c1ccccc1	x	25.3	0.5*	0.4*
CCOC(=O)c1c(NC(=O)CSc2nnc(N)s2)sc(C)c1-c1ccc(C)cc1	x	78.0*	63.2	61.4
Cc1ccc(NC(=O)c2nc[nH]c2C(=O)N[C@@H](C)c2ccccc2)cc1	0.847	74.3*	x	x
Cc1ccc(-c2nn(-c3ccccc3)cc2/C=N/NC(=O)c2ccc(Br)o2)cc1	0.0494	6.3	3.8	4.2*
O=C(CCc1[nH]c2ccccc2c1Sc1ccccc1)NCCO	x	10.6	80.0	86.8
O=C(Cn1ncc(Cl)c(Cl)c1=O)N1CCN(S(=O)(=O)c2ccc3ccccc3c2)CC1	x	-18.6	1.1*	1.1*
C/C(=N/O)c1ccccn1	-4.62*	1.6	x	x
O=C(N/N=C/C(Cl)=C\c1ccccc1)c1cnccn1	-0.694	-5.9	5.7	4.0*
CNc1ncc(Cc2ccccc2)s1	x	10.8	91.8	85.0
O=C(c1cccs1)N1CCc2c([nH]c3ccccc23)C1c1ccccn1 (centres undefined)	x	11.4	x	x
CCCCOc1ccc2ccccc2c1C=O	0.425	23.9	78.5	83.4
CC(=O)C1=C(C)NC(=O)NC1/C=C/c1ccccc1 (centres undefined)	x	-14.4	x	x
O=C(C1=C[C@@H](C2CCCCC2)C[C@@H](OCc2ccc(CO)cc2)O1)N1CCN(Cc2ccccc2)CC1	0.0417	64.4*	x	x
Cc1ccnc(Nc2nc(-c3c(C)nc4sccn34)cs2)c1	0.791	80.7*	20.6	16.0
CCN(CC)c1ccc(C2C(C(=O)OCCOC(C)C)=C(C)NC3=C2C(=O)CCC3)cc1 (centres undefined)	2.41	4.6	87.6	73.0
Cc1ccc(Nc2nc(N)c([N+](=O)[O-])c(NCc3ccco3)n2)cc1C	x	71.5*	38.2	37.8
CC(C)(C)NC(=O)C(c1cccs1)N(Cc1cccs1)C(=O)c1csnn1 (centres undefined)	x	15.2	x	x
Cc1ccc(C(=O)Nc2ccccc2C(=O)NC(C(=O)O)C(C)C)cc1 (centres undefined)	-0.039	-5.3	0.8*	0.5*
C=C1CCN([C@@H](CC(C)C)C(=O)Nc2nc3ccc(Cl)cc3s2)S(=O)(=O)c2ccccc21	0.313	x	x	x
CCCC(C)NC(=O)c1sc2nc3n(c(=O)c2c1C)CCC3 (centres undefined)	x	-7.5	x	x
SMILES	DAT uptake mod	WT yeast gro inh	PTEN del growth	bCat KO growth
O=C(Cn1c(C(F)(F)F)nc2ccccc21)N/N=C/c1ccco1	x	-9.4	x	x
COCCCNC(=O)c1cccn2c(=O)c3cc4ccccc4cc3nc12	-0.906	44.3	3.9	4.3*
O=[N+]([O-])c1ccc(N2CCCCC2)cc1NCCOc1ccccc1	x	6.2	92.8	94.9
Cc1ccc(CNc2nc(N)c([N+](=O)[O-])c(Nc3ccc(F)cc3)n2)cc1	-11.2*	-1.4	73.5	76.2
CCOC(=O)COc1ccc(/C=C/[N+](=O)[O-])c(OCC(=O)OCC)c1	0.785	13.9	1.9*	4.0*
O=C(COC(=O)Cc1ccc(Br)cc1)NC1CCCCCC1	x	-2.8	x	x
O=C(NCCCNC(=O)c1cccs1)c1cccs1	-0.419	1.9	x	88.4
CCCCOC(=O)c1ccc(NC(=O)c2ccccc2OC)cc1	x	64.5*	63.3	55.7
Cc1ccc(-c2nnc3c(C(F)(F)F)nc4ccccc4n23)cc1	0.175	-5.6	7.9	4.7*
COc1cccc(N(C(=O)CCl)C(C(=O)NCCc2ccccc2)c2cccs2)c1 (centres undefined)	x	3.7	1.2*	2.4*
Cc1cc(NC(=O)COC(=O)C(Nc2ccc(C(F)(F)F)cc2Cl)C(C)C)no1 (centres undefined)	0.2	79.1*	51.2	62.4
CCOc1ccccc1OCCCOc1ccc(C)cc1Cl	0.388	9.1	80.3	92.4
CCS(=O)(=O)NCc1ccc2[nH]c3c(c2c1)CCCC3	-1.38	1.0	79.1	102.9
CC(C)CCNC(=O)CN(CC1CCCO1)C(=O)CCC(=O)Nc1ccccn1 (centres undefined)	0.398	70.2*	77.2	83.2
Oc1ccc(N=Nc2cccc(C(F)(F)F)c2)cc1C=Nc1ccc(N2CCOCC2)cc1	x	28.9	4.4	4.1*
CN1CCN(CCC(=O)Nc2ccc(C3CCCC3)cc2)CC1	x	-3.8	x	x
